A selection: hits, their analogues and other compounds. The true share with any hit is near 27%.
Cav3 T inh – Cav3.2 calcium influx blockers – cell-based, Fluo-4 calcium fluorescence, FDSS, MLSMR library, primary screen; actives 4% (n = 100,000); Cav3.2-expressing cells; hits give low values; AID 449739, 2010; Voltage-dependent T-type calcium channel subunit alpha-1H (Homo sapiens), O95180; B-score at 10 µM;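 active means single-dose well whose peak fluorescence ratio is a statistical outlier from its plate by either plate-standardised score or position-corrected B-score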
CYP2C9 act – human CYP2C9 activators, primary screen, biochemical, luminescence | actives 1.4% (n = 96,000) | recombinant CYP2C9, luciferin-H conversion; hits give high values; factor 1 = untreated enzyme, 0 = blocked | activation factor at 5 µM | Cytochrome P450 2C9 (Homo sapiens), P11712;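 active means activation factor of 2 or more for CYP2C9 at a 5 µM dose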;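 further: 0 = sulfaphenazole-blocked wells and 1 = vehicle-only wells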
CYP2C19 act – human CYP2C19 activators, primary screen, biochemical, luminescence; Cytochrome P450 2C19 (Homo sapiens), P33261; recombinant CYP2C19, luciferin-H EGE luminescence; hits give high values; 0 = fully inhibited enzyme, 1 = untreated enzyme; activation factor at 5 µM; 96,000 tested, under 10 active; AID 1025, 2008;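 active means activation factor of at least 2 at 5 µM in the primary screen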;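 further: 0 = wells with 2.5 mM tranylcypromine and 1 = vehicle-only wells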
Target sequence (P33261 whole entry, looked up): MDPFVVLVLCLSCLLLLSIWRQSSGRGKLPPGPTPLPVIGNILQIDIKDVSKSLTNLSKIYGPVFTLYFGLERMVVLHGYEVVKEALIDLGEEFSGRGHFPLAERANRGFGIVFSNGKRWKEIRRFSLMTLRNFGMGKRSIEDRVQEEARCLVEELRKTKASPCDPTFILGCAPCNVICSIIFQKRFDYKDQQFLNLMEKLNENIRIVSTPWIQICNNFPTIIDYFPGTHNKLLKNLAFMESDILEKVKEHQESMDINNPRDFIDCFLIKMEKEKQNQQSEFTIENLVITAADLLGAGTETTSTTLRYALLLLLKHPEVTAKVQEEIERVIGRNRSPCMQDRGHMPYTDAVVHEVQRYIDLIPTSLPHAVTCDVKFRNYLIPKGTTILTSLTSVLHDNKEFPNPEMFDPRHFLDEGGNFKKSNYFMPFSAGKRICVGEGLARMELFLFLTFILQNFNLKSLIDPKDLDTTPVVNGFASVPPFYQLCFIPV
CYP2C9 inhib – blockers of cytochrome P450 2C9 activity – biochemical, luminescence, ADME assay, primary screen | P11712 | inhibition, % at 5 µM | CYP2C9 Supersomes, luciferin-H conversion | actives 20% (n = 96,000) | AID 777, 2007;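 active means blocking of liver enzyme CYP2C9 beyond about 50% at 5 µM, limit read from the data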
CYP2C19 inh – blockers of cytochrome P450 2C19 activity – biochemical, luminescence, ADME assay, primary screen | P33261 | CYP2C19 Supersomes, luciferin-H EGE luminescence, 30 min | inhibition, % at 5 µM | actives 21% (n = 96,000) | AID 778, 2007;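 active means CYP2C19 inhibition above a set limit at 5 µM in the primary screen, cut at about 50% in these data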;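 further: plate controls were negative control wells for no effect and 2.5 mM tranylcypromine positive control for full effect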
Starred values were filed as active, the others as inactive; / = no result given.

SMILES | Cav3 T inh | CYP2C9 act | CYP2C19 act | CYP2C9 inhib | CYP2C19 inh
CC(C)(C)C(=O)NC1CCN(S(=O)(=O)c2ccc(C(F)(F)F)cc2)CC1 | 0.13 | 1 | 0.2 | -3 | 76*
Cc1cc(Nc2cccc(F)c2)nc(-c2ccccc2O)n1 | 0.023 | 1 | 1 | -1 | -3
COc1ccc(CNC(=O)C(C)N(Cc2ccco2)C(=O)c2snc(C(N)=O)c2N)cc1 (stereo unspecified) | 2.2 | 0.4 | 0.2 | 64* | 85*
CC(NC(=O)NCCCn1ccnc1)(C(F)(F)F)C(F)(F)F | 0.43 | 0.3 | 0.1 | 68* | 91*
O=C(Nc1ccc(C#Cc2ccccc2)cc1)C1CC1 | 0.042 | 2.3* | 1.1 | -131 | -11
COc1cccc(NC(=O)c2nc3nc(C)cc(C(F)F)n3n2)c1 | -0.56 | 1 | 1 | 0 | 4
Cc1ccc(CN2CCN(Cc3ccccc3C(F)(F)F)CC2)cc1 | -0.11 | 0.8 | 0.4 | 20 | 64*
CC(=O)Nc1nc(CC(C)C)cc(-c2ccco2)c1C#N | -0.057 | 1 | 1.1 | 1 | -11
c1ccc(-c2noc(-c3cccnc3)n2)cc1 | 0.39 | 1 | 0.9 | 4 | 13
COC(=O)c1ccc(CN(c2ccccn2)S(=O)(=O)c2ccccc2)cc1 | -0.074 | 0.7 | 0.3 | 30 | 70*
CC(=O)N1c2c(cc(Br)cc2S(=O)(=O)N2CCN(c3ccccn3)CC2)CC1C (stereo unspecified) | -0.13 | 0.3 | 0.7 | 67* | 31
Cc1cc(NC(=O)Cn2nc(-c3ccccc3F)ccc2=O)ccc1-n1cnnn1 | 0.21 | 0.8 | 1 | 17 | -3
Cc1ccc(-c2nnn(CCC(=O)NC3CCCC3)n2)cc1 | -0.34 | 0.2 | 0.5 | 76* | 45
CC(C)Cc1nc(SCC(=O)Nc2ccc(S(N)(=O)=O)cc2)n[nH]1 | -0.08 | 0.8 | 0.8 | 21 | 18
O=C1NC[C@H](c2ccccc2)N(CCc2cccc(F)c2)C1=O | 0.33 | / | / | / | /
CCOc1ccc(Cc2nc(-c3nonc3N)no2)cc1OCC | -1.4 | 0.9 | 0.5 | 7 | 50*
CCOC(=O)c1c(C)nc2sccn12 | 0.4 | 1.1 | 0.9 | -15 | 12
O=C(Nc1cccc(Cl)c1)N1CCN2C(=O)c3ccccc3C12c1ccccc1 (stereo unspecified) | -6.6* | 0.4 | 0.5 | 57* | 49
Cn1c(SCC(=O)OCc2ccccc2)nnc1-c1ccco1 | 0.069 | 1 | 0.8 | 3 | 18
CCc1ccc(NC(=O)CSc2nnc(CNC(=O)c3c(F)cccc3Cl)o2)cc1 | -1.1 | 0.5 | 0.8 | 52* | 21
CC(C)(C)c1cccc(OCCCSc2ncccn2)c1 | -1 | 1 | 1 | 1 | -3
CNC(=O)[C@@H]1C[C@H]1[C@@H](NC(=O)CNC(=O)OCc1ccccc1)c1ccccc1 | 1.6 | / | / | / | /
CC(NC(=O)CN1C(=O)NC(Cc2ccccc2)(Cc2ccccc2)C1=O)C12CC3CC(CC(C3)C1)C2 (stereo unspecified) | -5.2* | 0.9 | 0.8 | 8 | 21
COc1ccc(NC2=NCC(=O)N2c2ccccc2F)c(OC)c1 | -0.44 | 1 | 0.6 | -2 | 39
CCCCN(C(=O)Nc1ccc(OCC)cc1)C1CCN(C(C)=O)CC1 | -0.1 | 0.9 | 0.8 | 11 | 16
SMILES | Cav3 T inh | CYP2C9 act | CYP2C19 act | CYP2C9 inhib | CYP2C19 inh
COc1ccc(S(=O)(=O)N(CC(=O)NCc2ccco2)c2ccccc2)cc1 | -0.43 | 0.6 | 0.4 | 42 | 56*
COc1ccccc1OCCCc1c(C)n[nH]c1C | 0.33 | 0.9 | 0.3 | 6 | 67*
O=C(c1cn(-c2ccccc2)nc1-c1ccc(F)cc1)N1CCOCC1 | / | 0.7 | 0.8 | 32 | 16
COc1ccc(C(=O)CC2OC(=O)c3ccccc32)cc1OC (stereo unspecified) | 0.037 | / | / | / | /
O=C(Oc1ccc(Cl)cc1N1C(=O)CCC1=O)c1ccco1 | 0.61 | 0.9 | 0.9 | 6 | 11
CCOc1ccc(NS(=O)(=O)c2ccc3c(c2)CCN3C(=O)C2CCC2)cc1 | -0.079 | 0.9 | 1 | 8 | -4
Cc1ccc(C(=O)C(NC(=O)c2ccco2)Nc2sc3c(c2C(N)=O)CCCC3)cc1 (stereo unspecified) | -1.3 | / | / | / | /
COc1ccc(C)cc1S(=O)(=O)Nc1cccc(SC)c1 | 0.11 | 0.8 | 0.8 | 22 | 21
C=CCNC(=O)C1CCN(S(=O)(=O)c2ccc(Br)cc2)CC1 | 0.46 | 1.5 | 0.5 | -52 | 51*
Cc1ccccc1OCC(=O)Nc1ccc2c(c1)OCO2 | / | 0.7 | 0.3 | 30 | 66*
O=C(NCc1cccs1)C1CCN(S(=O)(=O)c2cccc3cccnc23)CC1 | 0.16 | 1.8 | 0.5 | -77 | 54*
CCOCCCNC(=O)C(c1ccc(Cl)cc1)N1CCN(c2ccccc2)CC1 (stereo unspecified) | -1.4 | 0.8 | 0.5 | 18 | 51*
COc1cc(/C=N/n2cnnc2)ccc1OCc1ccc(C)cc1 | 0.026 | 0.3 | 0.5 | 70* | 49
C/C=C/C=C/C(=O)[C@@H]1[C@@H]([C@]2(C)OC(=O)C(C)=C2O)[C@H]2/C(=C(O)/C=C/C=C/C)C(=O)[C@]1(C)C(=O)C2(C)O (stereo partly specified) | 1.8 | / | / | / | /
Cc1cc(C)cc(NC(=O)C2(c3ccccc3)CC2(Cl)Cl)c1 (stereo unspecified) | -6.1* | 0.6 | 0.7 | 43 | 28
O=C(COC(=O)c1cccc(S(=O)(=O)N2CCOCC2)c1)Nc1nc(-c2ccccc2Cl)cs1 | -5* | 0.3 | 0.3 | 74* | 67*
Cc1ccccc1OCC(=O)Nn1c(COc2ccccc2)nc2ccccc2c1=O | -2.5 | 0 | 0.7 | 100* | 34
CCOC(=O)C1CCCN(C(=O)c2sc3nc(-c4ccccc4)cn3c2C)C1 (stereo unspecified) | -0.23 | 0.4 | 0.4 | 56* | 59*
Cc1nnc(SCC(=O)NCC2CCCO2)n1-c1ccccc1 (stereo unspecified) | -2.7 | 1 | 1 | 2 | 0
Cc1nc2ccc(NC(=O)NCCCO)cc2s1 | 0.38 | 1.2 | 1.2 | -23 | -25
O=C(NCCNC(=O)c1cc(OCC(F)(F)F)ccc1OCC(F)(F)F)Nc1cccc(C(F)(F)F)c1 | -8* | 0.3 | 0.6 | 67* | 41
O=C(OC(C(=O)NCc1cccs1)c1ccccc1F)c1ccco1 (stereo unspecified) | 0.79 | / | / | / | /
O=C(Nc1ccccc1C(=O)NCCN1CCOCC1)c1ccco1 | 0.16 | 0.8 | 0.9 | 16 | 12
S=C1NC(c2ccccc2)=NCN1c1ccccc1 | 0.1 | 0.4 | 0.1 | 65* | 95*
CC(=O)N1CCN(c2ccc(NC(=O)c3ccccc3Br)cc2Cl)CC1 | 0.32 | / | / | / | /
Cc1cc2c3c(c1)C1(SCC(=O)N1c1ccc(F)cc1)C(=O)N3C(C)(C)CC2C (stereo unspecified) | -3.4* | 0.6 | 0.6 | 39 | 38
Cc1c(C(=O)N2CCCCC2)sc(NC(=O)C2CC2)c1C#N | 0.22 | 0.4 | 0.5 | 56* | 54*

High-throughput results as filed in PubChem BioAssay.
